From the supplement of paper PMC10849652
The full data set covers some 8,800 targets. This sample favours those with a hit. About 0.5% of all pairs of compound and target were hits. A number with no mark means an inactive call.

Compound: CC1=C(C2=C(C=C1)C(=O)C3=CC=CC=C3N2CCCN)C
Assay: log2 fold change, soluble protein after heating vs DMSO (PISA); higher = thermal stabilisation; K562 lysate, 10 uM; active = over 0.2 and 3.5 SD of the protein, either way, in both replicates (recomputed)
Outline: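 K562 pellets were dounce-homogenised in PBS pH 7.4 containing 1 mM MgCl2, and the crude extract, at 1 mg/mL protein, was exposed to 10 μM compound for 30 min. Aliquots were heated for 3 min across 48°C-58°C, pooled, brought to 0.5% NP-40 at 4°C and spun at 21,000xg for 90 min, with the supernatant taken as soluble protein. TMTpro 16plex LC-MS/MS with equalised channel sums quantified that protein. Values are log-two fold changes in thermal stability relative to solvent controls, taken from duplicates.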

Chain of UniProt Q53S08 (Q53S08 whole entry, looked up): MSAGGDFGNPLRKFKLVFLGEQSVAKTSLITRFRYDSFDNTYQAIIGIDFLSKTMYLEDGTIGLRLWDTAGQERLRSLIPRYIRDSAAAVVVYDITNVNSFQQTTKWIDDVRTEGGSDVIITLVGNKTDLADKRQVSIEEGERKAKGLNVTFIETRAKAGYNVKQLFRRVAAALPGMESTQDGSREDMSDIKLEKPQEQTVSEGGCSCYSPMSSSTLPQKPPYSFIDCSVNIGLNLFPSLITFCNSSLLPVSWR
Chain of UniProt Q6NUQ1 (Q6NUQ1 whole entry, looked up): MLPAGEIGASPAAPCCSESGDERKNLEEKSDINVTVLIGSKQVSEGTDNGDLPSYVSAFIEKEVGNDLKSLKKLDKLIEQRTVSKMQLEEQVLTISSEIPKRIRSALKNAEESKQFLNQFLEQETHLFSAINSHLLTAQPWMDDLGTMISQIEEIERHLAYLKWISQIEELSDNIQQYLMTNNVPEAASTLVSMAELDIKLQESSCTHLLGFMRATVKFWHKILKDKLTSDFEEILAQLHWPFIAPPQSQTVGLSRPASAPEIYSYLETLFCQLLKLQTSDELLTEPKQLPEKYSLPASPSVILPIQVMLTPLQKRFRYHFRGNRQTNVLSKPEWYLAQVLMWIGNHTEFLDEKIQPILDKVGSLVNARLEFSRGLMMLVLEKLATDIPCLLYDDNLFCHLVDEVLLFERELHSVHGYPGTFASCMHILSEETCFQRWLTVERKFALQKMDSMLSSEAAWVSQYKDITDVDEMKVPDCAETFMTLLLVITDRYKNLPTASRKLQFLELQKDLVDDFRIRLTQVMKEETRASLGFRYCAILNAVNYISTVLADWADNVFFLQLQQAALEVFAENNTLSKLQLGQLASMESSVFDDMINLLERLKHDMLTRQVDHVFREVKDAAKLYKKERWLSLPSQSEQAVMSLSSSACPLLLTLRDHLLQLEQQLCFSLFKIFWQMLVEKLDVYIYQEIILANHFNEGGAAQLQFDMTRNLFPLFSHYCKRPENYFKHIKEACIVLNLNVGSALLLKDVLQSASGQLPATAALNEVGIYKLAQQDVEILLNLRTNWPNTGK
Chain of UniProt P04049 (P04049 whole entry, looked up): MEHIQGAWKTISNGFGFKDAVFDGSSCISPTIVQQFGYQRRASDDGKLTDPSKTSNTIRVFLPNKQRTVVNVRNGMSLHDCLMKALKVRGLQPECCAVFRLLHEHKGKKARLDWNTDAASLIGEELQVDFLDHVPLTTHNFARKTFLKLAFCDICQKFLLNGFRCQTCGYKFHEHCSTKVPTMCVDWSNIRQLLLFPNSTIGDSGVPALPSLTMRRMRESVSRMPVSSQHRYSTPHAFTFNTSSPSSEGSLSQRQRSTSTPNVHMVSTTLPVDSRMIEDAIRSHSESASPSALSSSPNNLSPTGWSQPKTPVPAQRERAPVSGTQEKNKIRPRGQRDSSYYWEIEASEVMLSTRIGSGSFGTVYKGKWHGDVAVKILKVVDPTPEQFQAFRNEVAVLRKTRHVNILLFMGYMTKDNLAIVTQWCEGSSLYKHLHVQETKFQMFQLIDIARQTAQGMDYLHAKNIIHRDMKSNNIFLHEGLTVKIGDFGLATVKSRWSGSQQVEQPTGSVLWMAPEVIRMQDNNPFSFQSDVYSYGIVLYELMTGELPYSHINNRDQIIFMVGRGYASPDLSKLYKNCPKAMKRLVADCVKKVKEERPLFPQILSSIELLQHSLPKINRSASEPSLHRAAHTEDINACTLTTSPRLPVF
Chain of UniProt P35250 (P35250 whole entry, looked up): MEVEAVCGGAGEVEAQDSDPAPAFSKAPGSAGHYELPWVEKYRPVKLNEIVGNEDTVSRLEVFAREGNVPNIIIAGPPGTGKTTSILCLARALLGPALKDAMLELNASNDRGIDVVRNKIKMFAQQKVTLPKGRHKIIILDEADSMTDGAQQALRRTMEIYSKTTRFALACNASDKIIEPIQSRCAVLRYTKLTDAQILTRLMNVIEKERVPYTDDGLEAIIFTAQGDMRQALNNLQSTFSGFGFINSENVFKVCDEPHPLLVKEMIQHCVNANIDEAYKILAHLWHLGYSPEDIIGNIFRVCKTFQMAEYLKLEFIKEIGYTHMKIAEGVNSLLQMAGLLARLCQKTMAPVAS
Chain of UniProt Q13530 (Q13530 whole entry, looked up): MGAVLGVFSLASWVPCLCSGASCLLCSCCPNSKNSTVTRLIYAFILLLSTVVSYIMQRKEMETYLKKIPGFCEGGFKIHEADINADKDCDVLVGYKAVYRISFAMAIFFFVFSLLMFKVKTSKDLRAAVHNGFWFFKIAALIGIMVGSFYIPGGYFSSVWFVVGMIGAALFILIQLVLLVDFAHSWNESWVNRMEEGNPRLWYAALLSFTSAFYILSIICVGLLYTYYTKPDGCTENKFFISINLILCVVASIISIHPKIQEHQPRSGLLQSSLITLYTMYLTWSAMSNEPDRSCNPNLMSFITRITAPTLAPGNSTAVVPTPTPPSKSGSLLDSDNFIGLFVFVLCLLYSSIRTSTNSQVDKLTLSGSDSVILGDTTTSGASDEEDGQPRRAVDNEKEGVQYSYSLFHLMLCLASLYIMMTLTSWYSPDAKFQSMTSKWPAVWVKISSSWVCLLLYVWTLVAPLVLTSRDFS
Chain of UniProt Q8WWV3 (Q8WWV3 whole entry, looked up): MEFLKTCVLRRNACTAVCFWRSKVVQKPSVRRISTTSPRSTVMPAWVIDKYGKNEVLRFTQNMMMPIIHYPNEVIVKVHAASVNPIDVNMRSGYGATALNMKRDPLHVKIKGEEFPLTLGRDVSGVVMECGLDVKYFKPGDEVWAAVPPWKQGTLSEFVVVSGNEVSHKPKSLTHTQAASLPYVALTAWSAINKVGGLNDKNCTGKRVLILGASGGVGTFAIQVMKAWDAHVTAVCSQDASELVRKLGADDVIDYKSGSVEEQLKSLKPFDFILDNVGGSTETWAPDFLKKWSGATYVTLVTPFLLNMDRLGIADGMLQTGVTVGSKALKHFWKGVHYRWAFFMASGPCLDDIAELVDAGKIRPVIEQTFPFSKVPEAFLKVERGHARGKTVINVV
Chain of UniProt Q99574 (Q99574 whole entry, looked up): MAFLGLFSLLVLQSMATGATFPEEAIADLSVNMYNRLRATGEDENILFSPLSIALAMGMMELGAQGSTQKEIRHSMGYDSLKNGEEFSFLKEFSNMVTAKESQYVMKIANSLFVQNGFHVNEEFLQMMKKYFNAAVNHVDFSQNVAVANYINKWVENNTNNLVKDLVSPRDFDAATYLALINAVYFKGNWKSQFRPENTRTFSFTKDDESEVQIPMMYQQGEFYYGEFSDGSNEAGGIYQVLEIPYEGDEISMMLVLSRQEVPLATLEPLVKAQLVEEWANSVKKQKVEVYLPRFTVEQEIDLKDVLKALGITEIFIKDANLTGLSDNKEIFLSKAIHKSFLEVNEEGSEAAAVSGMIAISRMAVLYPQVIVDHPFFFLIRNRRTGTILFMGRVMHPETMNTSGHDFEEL
Chain of UniProt Q9Y6B6 (Q9Y6B6 whole entry, looked up): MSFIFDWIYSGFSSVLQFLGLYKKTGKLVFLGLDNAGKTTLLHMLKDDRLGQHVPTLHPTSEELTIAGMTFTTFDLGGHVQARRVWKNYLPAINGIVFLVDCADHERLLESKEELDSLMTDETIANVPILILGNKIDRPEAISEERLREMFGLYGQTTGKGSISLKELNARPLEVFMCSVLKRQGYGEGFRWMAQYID
Chain of UniProt P23443 (P23443 whole entry, looked up): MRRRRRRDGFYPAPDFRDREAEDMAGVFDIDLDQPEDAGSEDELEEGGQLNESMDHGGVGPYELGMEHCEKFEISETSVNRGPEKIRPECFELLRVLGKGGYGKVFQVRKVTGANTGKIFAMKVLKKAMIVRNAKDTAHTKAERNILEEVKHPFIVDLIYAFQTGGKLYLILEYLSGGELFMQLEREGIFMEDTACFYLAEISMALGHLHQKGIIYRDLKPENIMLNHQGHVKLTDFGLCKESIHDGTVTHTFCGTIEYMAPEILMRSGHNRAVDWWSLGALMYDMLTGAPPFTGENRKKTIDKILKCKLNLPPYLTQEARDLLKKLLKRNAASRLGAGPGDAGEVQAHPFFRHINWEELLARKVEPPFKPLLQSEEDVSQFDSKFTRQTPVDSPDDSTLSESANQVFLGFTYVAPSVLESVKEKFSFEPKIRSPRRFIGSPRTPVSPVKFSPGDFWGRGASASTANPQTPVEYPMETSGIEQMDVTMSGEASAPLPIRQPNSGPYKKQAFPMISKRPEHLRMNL
Chain of UniProt P31949 (P31949 whole entry, looked up): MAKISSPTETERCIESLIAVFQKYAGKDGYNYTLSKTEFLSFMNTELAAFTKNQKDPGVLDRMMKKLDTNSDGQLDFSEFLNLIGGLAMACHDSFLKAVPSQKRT
Chain of UniProt Q13546 (Q13546 whole entry, looked up): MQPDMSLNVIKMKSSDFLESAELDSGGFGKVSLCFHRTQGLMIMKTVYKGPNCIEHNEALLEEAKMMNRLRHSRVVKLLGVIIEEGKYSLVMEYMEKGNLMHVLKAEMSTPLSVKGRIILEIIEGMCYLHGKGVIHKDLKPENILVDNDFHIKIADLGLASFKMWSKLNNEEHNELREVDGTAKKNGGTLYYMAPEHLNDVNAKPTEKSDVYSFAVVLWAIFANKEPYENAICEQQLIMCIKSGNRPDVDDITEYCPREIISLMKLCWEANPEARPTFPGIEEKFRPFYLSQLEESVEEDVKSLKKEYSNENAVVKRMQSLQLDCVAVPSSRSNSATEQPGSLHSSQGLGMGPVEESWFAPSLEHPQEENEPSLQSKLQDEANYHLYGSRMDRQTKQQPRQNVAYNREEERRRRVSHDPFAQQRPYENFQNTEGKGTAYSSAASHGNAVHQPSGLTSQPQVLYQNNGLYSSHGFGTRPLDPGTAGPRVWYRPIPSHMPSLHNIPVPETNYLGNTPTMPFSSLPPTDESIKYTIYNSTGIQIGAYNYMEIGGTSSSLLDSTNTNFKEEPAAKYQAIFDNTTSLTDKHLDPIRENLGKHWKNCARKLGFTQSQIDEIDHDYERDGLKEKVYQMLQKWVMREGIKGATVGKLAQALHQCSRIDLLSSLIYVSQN

Target | log2 fold change
SERPINI1 (UniProt Q99574) | 0.004
SASS6 (UniProt Q6UVJ0) | 0.007
RPS6KB1 (UniProt P23443) | 0.01
SAMHD1 (UniProt Q9Y3Z3) | -0.017
S100A11 (UniProt P31949) | 0.003
RTN4IP1 (UniProt Q8WWV3) | -0.011
RIOK3 (UniProt O14730) | -0.023
RAB6D (UniProt Q53S08) | -0.057
RHAG (UniProt Q02094) | -0.056
RIPK1 (UniProt Q13546) | -0.013
RMC1 (UniProt Q96DM3) | -0.018
RAB21 (UniProt Q9UL25) | 0.021
RABEPK (UniProt Q7Z6M1) | -0.007
SCO1 (UniProt O75880) | -0.011
RINT1 (UniProt Q6NUQ1) | -0.064
RDH14 (UniProt Q9HBH5) | 0.053
RPL31 (UniProt P62899) | -0.043

Target | log2 fold change
RAF1 isoform 2 (UniProt P04049) | -0.055
RDX (UniProt P35241) | -0.011
RPS4X (UniProt P62701) | -0.116
RIC1 (UniProt Q4ADV7) | -0.065
RRM1 (UniProt P23921) | -0.033
RNF123 (UniProt Q5XPI4) | 0.001
RNF181 (UniProt Q9P0P0) | 0.008
RNF213, A0A0A0MTC1 | 0.008
RNF168 (UniProt Q8IYW5) | 0.031
SAR1B (UniProt Q9Y6B6) | -0.018
RFC2 (UniProt P35250) | 0.011
SBF1 isoform 4 (UniProt O95248) | -0.039
SERINC3 (UniProt Q13530) | -0.055
RPS29 (UniProt P62273) | -0.093
RPS26P11 (UniProt Q5JNZ5) | -0.034
RFC5 (UniProt P40937) | -0.009
